Experimental data as given in PubChem BioAssay (EPA / NIEHS).
Results filed as inconclusive are left out. Activity calls are given as the source filed them. How the source made its calls, unless noted: active means hit-call score of the fitted dose curve at least 0.9, where 1 is the maximum; inactive means score below 0.9.

Legend:
[1] = target: Nuclear respiratory factor 1 (Homo sapiens) (UniProt Q16656); test: ATG_NRF1_CIS: Attagene CIS-FACTORIAL HepG2 Assay for human Nuclear Respiratory Factor 1 (NRF1) Orphan Gene (AID 2282987); details: HepG2 NRF1 cis-element reporter, Attagene multiplex; actives raise or lower the signal
How it was run: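 Endogenous NRF1-driven reporter transcription measured in transiently transfected human HepG2 liver cells. Readout: reporter mRNA by RT-PCR and capillary electrophoresis with fluorescence detection, 24 h post-dosing. Gain or loss of signal fitted relative to DMSO baseline.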

[2] = ATG_NFI_CIS: Attagene CIS-FACTORIAL HepG2 Assay for human Nuclear Factor I (NFI) (AID 2282989); details: HepG2 cis-regulatory reporter, NFI response element transcription; actives raise or lower the signal
How it was run: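 Read-out: reporter mRNA via RT-PCR plus capillary electrophoresis with fluorescence detection. Transiently transfected HepG2 (endogenous TF activity on cis promoters), 24 h compound exposure; gain or loss of signal fitted against DMSO.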

[3] = target: Myc proto-oncogene protein (Homo sapiens) (UniProt P01106); test: ATG_Myc_CIS: Attagene CIS-FACTORIAL HepG2 Assay for human Myelocytomatosis (Myc) Proto-Oncogene Transcription Factor (AID 2282990); details: HepG2, Attagene cis-reporter transcription factor activity; actives raise or lower the signal
How it was run: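 HepG2, transient MRTU transfection (cis promoters, endogenous TFs); 24 h dosing; TriZol RNA → oligo(dT) RT → PCR → 6-FAM primer extension → HpaI cut → CE. Bidirectional fit vs DMSO.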

[4] = ATG_NRF2_ARE_CIS: Attagene CIS-FACTORIAL HepG2 Assay for human Nuclear Factor Erythroid 2 Related Factor 2 (NFR2) response to Antioxidant Response Elements (ARE) (AID 2282992); details: HepG2 Attagene ARE/NRF2 reporter, transcription factor activity; actives raise or lower the signal
How it was run: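 Cis-factorial assay: transfected HepG2 reporter library, 24 h dosing, mRNA readout via RT-PCR/CE; DMSO-referenced bidirectional analysis.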

[5] = ATG_Oct_MLP_CIS: Attagene CIS-FACTORIAL HepG2 Assay for human Octamer-Binding Transcription Factor (Oct) (AID 2282993); details: HepG2 Attagene cis-factorial Oct reporter, mRNA; actives raise or lower the signal
How it was run: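 Read-out: reporter mRNA via RT-PCR plus capillary electrophoresis of 6-FAM-labelled fragments. Transiently transfected HepG2, 24 h exposure, endogenous TF activity on cis elements. Gain or loss of signal fitted relative to DMSO.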

[6] = target: Cellular tumor antigen p53 (Homo sapiens) (UniProt P04637); test: ATG_p53_CIS: Attagene CIS-FACTORIAL HepG2 Assay for human p53 Transcription Factor (AID 2282994); details: HepG2 p53 cis-element reporter, Attagene mRNA; actives raise or lower the signal
How it was run: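 Using HepG2 hepatoma cells carrying cis-acting multiplexed reporters, mRNA induction is detected after a 24 h exposure. Gain- and loss-of-signal responses are fitted relative to DMSO-treated cells.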

[7] = BSK_3C_TissueFactor: BioMAP Diversity Plus: 3C Assay for Tissue Factor Biomarker Activity (AID 2282997); details: BioMAP 3C HUVEC, tissue factor biomarker readout; actives raise or lower the signal
How it was run: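 HUVEC were treated 24 h, then surface tissue factor measured by ELISA and fitted bidirectionally against DMSO. Parallel SRB total-protein staining assessed overt cytotoxicity at the same time point.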

[8] = BSK_3C_uPAR: BioMAP Diversity Plus: 3C Assay for Urokinase-type plasminogen activator receptor (uPAR) Biomarker Activity (AID 2282998); details: BioMAP 3C HUVEC, uPAR biomarker ELISA; actives raise or lower the signal
How it was run: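 HUVEC primary cells; 24 h post-dose; uPAR by ELISA; gain or loss of signal fitted bidirectionally vs DMSO baseline.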

[9] = BSK_3C_VCAM1: BioMAP Diversity Plus: 3C Assay for Vascular cell adhesion molecule 1 (VCAM1) Biomarker Activity (AID 2282999); details: BioMAP 3C HUVEC, VCAM1 ELISA, cytokine-stimulated; actives raise or lower the signal
How it was run: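 Endothelial cells from human umbilical vein are treated with test chemical. At 24 h, VCAM-1 is measured by ELISA, and responses in either direction are fitted relative to DMSO.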

[10] = BSK_4H_Eotaxin3: BioMAP Diversity Plus: 4H Assay for Eotaxin 3 Biomarker Activity (AID 2283000); details: primary human endothelial cells (HUVEC); actives raise or lower the signal
How it was run: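 Eotaxin-3 (CCL26) levels were measured by ELISA in HUVEC primary cultures 24 h post-dosing. Gain or loss of signal was fitted in both directions, with DMSO serving as baseline and negative control.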

[11] = target: human Peroxisome Proliferator-activated Receptor alpha (PPARa), PPARA (gene 5465) (UniProt Q07869); test: ATG_PPARa_TRANS: Attagene TRANS-FACTORIAL HepG2 Assay for human Peroxisome Proliferator-activated Receptor alpha (PPARa) (AID 2283001; active means hit-call score of the fitted dose curve at least 0.9, where 1 is the maximum)
How it was run: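 Read-out is fluorescence of reporter cDNA fragments resolved by capillary electrophoresis after RT-PCR. Human HepG2 liver cells carried transfected PPARa-Gal4 chimera and GAL4-UAS reporter units, treated 24 h; activity scored as increase over DMSO.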

[12] = target: human Peroxisome Proliferator-activated Receptor delta (PPARd), PPARD (gene 5467) (UniProt Q03181); test: ATG_PPARd_TRANS: Attagene TRANS-FACTORIAL HepG2 Assay for human Peroxisome Proliferator-activated Receptor delta (PPARd) (AID 2283002; active means hit-call score of the fitted dose curve at least 0.9, where 1 is the maximum)
How it was run: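 Transient HepG2 transfection (multiple GAL4-UAS RTUs, chimeric receptor-Gal4); 24 h dosing; total RNA → oligo(dT) RT → PCR → 6-FAM primer extension → HpaI cut → CE. Positive direction vs DMSO.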

[13] = read-out: Intercellular Adhesion Molecule 1 (ICAM1), ICAM1 (gene 3383); test: BSK_3C_ICAM1: BioMAP Diversity Plus: 3C Assay for Intercellular Adhesion Molecule 1 (ICAM1) Biomarker Activity (AID 2283003); details: primary human endothelial cells (HUVEC); actives raise or lower the signal
How it was run: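 HUVEC primary cells stimulated under 3C conditions; ICAM1 measured by ELISA 24 h after compound dosing. Curves fitted bidirectionally against the DMSO baseline. Overt cytotoxicity checked by SRB staining of parallel cultures.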

[14] = BSK_3C_Proliferation: Cell Proliferation Assessment in the BioMAP Diversity Plus: 3C Assay (AID 2283006); details: primary human endothelial cells (HUVEC);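 on AC50: potency may reflect either rise or fall in cell number versus DMSO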
How it was run: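 Subconfluent HUVEC (3C system) cultured with chemical; relative cell number read at 48 h by sulforhodamine B total-protein staining (0.1% SRB after 10% TCA fixation, 560 nm). Bidirectional fit relative to DMSO.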

[15] = target: Peroxisome proliferator-activated receptor gamma (Homo sapiens) (UniProt P37231); test: ATG_PPARg_TRANS: Attagene TRANS-FACTORIAL HepG2 Assay for human Peroxisome Proliferator-activated Receptor-gamma (PPARg) (AID 2283007; active means hit-call score of the fitted dose curve at least 0.9, where 1 is the maximum)
How it was run: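 Read-out: reporter mRNA induction, detected by fluorescence after RT-PCR and capillary electrophoresis. Transiently transfected human HepG2 liver cells carrying a chimeric NR-Gal4 construct were dosed for 24 h; activity was fitted upward relative to DMSO.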

[16] = target: Nuclear receptor subfamily 1 group I member 2 (Homo sapiens) (UniProt O75469); test: ATG_PXR_TRANS: Attagene TRANS-FACTORIAL HepG2 Assay for human Pregnane X Receptor (PXR) (AID 2283008; active means hit-call score of the fitted dose curve at least 0.9, where 1 is the maximum)
How it was run: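 Fluorescence intensity of FAM-labelled, HpaI-digested reporter amplicons, separated by capillary electrophoresis, quantifies induction. HepG2 cells with PXR-Gal4 trans-reporter system were exposed 24 h; DMSO defines baseline.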

[17] = ATG_NF_kB_CIS: Attagene CIS-FACTORIAL HepG2 Assay for human Nuclear Factor Kappa B (NF-kB) (AID 2282991); details: HepG2 Attagene cis-factorial NF-kB reporter mRNA; actives raise or lower the signal
How it was run: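 Read-out: reporter transcript levels quantified by RT-PCR plus capillary electrophoresis of 6-FAM-labelled, HpaI-cut fragments. Transfected HepG2 cells, 24 h compound exposure, endogenous NF-kB-driven cis element; gain or loss scored versus DMSO.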

[18] = target: human Retinoic Acid Receptor gamma (RARg), RARG (gene 5916) (UniProt P13631); test: ATG_RARg_TRANS: Attagene TRANS-FACTORIAL HepG2 Assay for human Retinoic Acid Receptor gamma (RARg) (AID 2283009; active means hit-call score of the fitted dose curve at least 0.9, where 1 is the maximum)
How it was run: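 HepG2 transiently transfected with GAL4-UAS reporter units and chimeric NR-Gal4 constructs; 24 h compound exposure. Reporter mRNA quantified by RT-PCR, FAM labeling, HpaI digestion and capillary electrophoresis; gain-of-signal versus DMSO.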

[19] = target: Retinoic acid receptor alpha (Homo sapiens) (UniProt P10276); test: ATG_RARa_TRANS: Attagene TRANS-FACTORIAL HepG2 Assay for human Retinoic Acid Receptor alpha (RARa) (AID 2283005; active means hit-call score of the fitted dose curve at least 0.9, where 1 is the maximum)
How it was run: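 Reporter transcripts, measured by RT-PCR with fluorescent labeling and capillary electrophoresis after 24 h dosing, reflect activity of an exogenous human RARa–GAL4 fusion in transiently transfected HepG2. Fitted for increase relative to DMSO.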

[20] = target: human Retinoic Acid Receptor beta (RARb), RARB (gene 5915) (UniProt P10826); test: ATG_RARb_TRANS: Attagene TRANS-FACTORIAL HepG2 Assay for human Retinoic Acid Receptor beta (AID 2283004; active means hit-call score of the fitted dose curve at least 0.9, where 1 is the maximum)
How it was run: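 HepG2 cells were transiently transfected with GAL4-UAS reporter units that report activity of exogenous chimeric NR-Gal4 proteins, then exposed to compound for 24 h. Reporter mRNA was quantified by RT-PCR with capillary electrophoresis fluorescence, as gain of signal over DMSO.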

Measured: AC50

Chain of human Retinoic Acid Receptor gamma (RARg), RARG (gene 5916) (P13631 whole entry, looked up, the tested form may be a part): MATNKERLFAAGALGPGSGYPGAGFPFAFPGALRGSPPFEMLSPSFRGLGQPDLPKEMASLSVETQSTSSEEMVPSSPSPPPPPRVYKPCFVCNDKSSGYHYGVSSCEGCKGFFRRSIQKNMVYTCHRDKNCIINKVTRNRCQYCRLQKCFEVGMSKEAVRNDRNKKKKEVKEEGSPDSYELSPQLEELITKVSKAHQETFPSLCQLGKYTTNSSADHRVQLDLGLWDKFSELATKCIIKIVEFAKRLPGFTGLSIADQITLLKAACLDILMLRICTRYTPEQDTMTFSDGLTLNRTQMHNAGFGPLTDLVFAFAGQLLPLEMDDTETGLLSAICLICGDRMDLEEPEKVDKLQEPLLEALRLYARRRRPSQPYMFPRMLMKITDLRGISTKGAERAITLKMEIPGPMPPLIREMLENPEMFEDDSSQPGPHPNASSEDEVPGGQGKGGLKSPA
Chain of Nuclear respiratory factor 1 (Homo sapiens) (Q16656 whole entry, looked up): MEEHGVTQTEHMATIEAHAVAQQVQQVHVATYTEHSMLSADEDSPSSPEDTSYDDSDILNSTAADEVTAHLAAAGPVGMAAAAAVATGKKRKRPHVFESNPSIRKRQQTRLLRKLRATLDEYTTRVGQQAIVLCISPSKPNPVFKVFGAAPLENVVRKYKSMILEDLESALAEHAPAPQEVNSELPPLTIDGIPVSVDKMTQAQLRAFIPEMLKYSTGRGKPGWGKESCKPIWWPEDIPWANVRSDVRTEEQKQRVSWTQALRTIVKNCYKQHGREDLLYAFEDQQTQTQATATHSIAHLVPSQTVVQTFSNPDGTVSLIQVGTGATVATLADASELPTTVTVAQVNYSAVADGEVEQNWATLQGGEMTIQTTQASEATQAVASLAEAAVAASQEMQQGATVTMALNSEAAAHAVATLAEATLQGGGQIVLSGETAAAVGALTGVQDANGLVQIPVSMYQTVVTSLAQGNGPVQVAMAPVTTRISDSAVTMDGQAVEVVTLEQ
Chain of human Peroxisome Proliferator-activated Receptor delta (PPARd), PPARD (gene 5467) (Q03181 whole entry, looked up, the tested form may be a part): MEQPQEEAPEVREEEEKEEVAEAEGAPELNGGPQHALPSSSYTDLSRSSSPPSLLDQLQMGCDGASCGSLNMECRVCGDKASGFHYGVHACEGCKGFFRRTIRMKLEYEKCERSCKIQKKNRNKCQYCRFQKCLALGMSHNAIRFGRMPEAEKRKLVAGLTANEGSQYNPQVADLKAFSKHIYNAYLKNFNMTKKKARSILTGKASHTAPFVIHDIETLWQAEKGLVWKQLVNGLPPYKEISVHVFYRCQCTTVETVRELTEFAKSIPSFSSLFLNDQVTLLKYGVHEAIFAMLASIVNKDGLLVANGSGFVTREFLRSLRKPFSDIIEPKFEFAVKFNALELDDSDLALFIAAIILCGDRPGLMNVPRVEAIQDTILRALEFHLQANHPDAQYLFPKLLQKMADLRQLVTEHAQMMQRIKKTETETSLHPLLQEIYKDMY
Chain of Retinoic acid receptor alpha (Homo sapiens) (P10276 whole entry, looked up, the tested form may be a part): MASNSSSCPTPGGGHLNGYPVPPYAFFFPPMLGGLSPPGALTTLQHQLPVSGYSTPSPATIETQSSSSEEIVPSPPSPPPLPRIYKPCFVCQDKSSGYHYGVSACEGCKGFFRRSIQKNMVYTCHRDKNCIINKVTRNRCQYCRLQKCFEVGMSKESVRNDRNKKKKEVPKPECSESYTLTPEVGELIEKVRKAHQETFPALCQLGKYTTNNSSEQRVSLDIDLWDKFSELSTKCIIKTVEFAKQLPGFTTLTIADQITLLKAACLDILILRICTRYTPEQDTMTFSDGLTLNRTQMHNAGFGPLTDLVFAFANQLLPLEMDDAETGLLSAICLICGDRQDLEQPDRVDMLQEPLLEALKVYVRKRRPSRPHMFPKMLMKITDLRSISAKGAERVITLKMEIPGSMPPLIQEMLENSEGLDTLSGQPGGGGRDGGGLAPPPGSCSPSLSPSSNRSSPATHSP
Chain of human Retinoic Acid Receptor beta (RARb), RARB (gene 5915) (P10826 whole entry, looked up, the tested form may be a part): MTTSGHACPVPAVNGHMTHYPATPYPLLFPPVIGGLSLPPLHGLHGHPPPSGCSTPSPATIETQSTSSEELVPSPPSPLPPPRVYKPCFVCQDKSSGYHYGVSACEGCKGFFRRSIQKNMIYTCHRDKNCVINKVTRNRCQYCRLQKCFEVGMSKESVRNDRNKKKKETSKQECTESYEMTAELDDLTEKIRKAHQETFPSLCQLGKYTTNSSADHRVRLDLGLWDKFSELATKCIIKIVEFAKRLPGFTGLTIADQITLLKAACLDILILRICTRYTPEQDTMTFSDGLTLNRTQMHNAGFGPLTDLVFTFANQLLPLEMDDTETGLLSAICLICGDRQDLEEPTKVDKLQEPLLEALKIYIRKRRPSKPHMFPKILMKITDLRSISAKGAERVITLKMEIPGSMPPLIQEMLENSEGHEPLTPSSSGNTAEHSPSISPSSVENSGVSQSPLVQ
Chain of Peroxisome proliferator-activated receptor gamma (Homo sapiens) (P37231 whole entry, looked up, the tested form may be a part): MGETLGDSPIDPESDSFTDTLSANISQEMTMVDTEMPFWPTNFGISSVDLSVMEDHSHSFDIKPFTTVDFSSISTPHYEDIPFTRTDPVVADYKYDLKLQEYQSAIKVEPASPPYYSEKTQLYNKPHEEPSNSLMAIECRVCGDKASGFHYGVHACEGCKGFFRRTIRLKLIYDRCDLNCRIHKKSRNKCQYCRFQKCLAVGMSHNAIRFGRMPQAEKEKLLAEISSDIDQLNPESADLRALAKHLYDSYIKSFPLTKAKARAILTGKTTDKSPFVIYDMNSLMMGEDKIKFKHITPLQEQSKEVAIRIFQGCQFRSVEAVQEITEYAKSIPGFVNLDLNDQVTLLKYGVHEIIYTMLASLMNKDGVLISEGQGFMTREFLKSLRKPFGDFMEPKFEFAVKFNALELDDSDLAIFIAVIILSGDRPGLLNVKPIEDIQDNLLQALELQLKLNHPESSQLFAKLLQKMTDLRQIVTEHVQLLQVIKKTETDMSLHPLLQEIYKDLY
Chain of Myc proto-oncogene protein (Homo sapiens) (P01106 whole entry, looked up): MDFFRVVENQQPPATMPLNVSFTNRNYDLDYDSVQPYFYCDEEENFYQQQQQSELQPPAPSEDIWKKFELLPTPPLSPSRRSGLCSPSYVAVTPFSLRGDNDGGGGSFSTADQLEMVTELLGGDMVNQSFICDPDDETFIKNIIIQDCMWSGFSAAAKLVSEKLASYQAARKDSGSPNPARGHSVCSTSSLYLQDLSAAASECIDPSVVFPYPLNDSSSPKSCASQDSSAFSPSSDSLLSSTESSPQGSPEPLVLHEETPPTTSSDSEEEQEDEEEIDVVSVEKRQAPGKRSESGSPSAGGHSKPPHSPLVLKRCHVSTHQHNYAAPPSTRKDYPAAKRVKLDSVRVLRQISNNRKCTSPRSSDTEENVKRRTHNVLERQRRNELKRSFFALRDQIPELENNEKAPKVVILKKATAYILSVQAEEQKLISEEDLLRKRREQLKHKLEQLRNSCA
Chain of Cellular tumor antigen p53 (Homo sapiens) (P04637 whole entry, looked up): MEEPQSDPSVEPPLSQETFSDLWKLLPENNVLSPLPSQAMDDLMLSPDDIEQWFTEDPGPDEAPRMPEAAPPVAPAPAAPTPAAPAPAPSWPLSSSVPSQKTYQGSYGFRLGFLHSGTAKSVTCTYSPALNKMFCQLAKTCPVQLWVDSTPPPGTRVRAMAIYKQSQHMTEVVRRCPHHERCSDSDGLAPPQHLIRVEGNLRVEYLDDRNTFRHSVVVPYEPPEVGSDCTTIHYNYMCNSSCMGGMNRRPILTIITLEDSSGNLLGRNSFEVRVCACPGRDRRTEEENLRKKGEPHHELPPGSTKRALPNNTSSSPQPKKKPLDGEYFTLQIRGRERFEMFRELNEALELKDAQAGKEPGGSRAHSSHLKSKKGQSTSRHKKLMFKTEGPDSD
Chain of human Peroxisome Proliferator-activated Receptor alpha (PPARa), PPARA (gene 5465) (Q07869 whole entry, looked up, the tested form may be a part): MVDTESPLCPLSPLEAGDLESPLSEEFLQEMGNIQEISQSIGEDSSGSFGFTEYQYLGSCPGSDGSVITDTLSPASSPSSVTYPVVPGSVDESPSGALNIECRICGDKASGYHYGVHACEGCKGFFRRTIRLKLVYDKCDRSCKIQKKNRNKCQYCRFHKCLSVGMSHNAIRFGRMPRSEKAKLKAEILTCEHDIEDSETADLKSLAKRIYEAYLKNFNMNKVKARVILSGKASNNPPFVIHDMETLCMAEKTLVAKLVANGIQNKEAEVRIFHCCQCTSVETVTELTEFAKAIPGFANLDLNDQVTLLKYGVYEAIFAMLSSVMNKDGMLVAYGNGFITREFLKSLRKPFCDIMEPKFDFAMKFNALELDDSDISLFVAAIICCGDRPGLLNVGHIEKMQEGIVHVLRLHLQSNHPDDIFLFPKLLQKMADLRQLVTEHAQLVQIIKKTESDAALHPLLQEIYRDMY
Chain of Nuclear receptor subfamily 1 group I member 2 (Homo sapiens) (O75469 whole entry, looked up, the tested form may be a part): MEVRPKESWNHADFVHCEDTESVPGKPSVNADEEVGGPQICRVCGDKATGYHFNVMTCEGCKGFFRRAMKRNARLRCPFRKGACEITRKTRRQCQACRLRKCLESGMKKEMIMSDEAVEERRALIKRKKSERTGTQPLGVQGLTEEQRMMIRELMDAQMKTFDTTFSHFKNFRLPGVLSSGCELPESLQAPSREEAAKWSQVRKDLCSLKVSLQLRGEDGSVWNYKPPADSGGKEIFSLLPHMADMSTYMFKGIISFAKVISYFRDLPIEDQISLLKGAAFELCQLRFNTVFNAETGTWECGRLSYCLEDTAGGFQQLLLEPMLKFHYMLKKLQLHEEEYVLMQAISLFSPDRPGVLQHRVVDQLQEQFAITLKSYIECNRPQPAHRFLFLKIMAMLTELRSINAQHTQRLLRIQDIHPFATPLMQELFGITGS

CCOc1ccc2c(c1)C(C)=CC(C)(C)N2
active: [1] 133 µM | [2] 166 µM | [4] 27.1 µM | [5] 142 µM | [12] 170 µM | [15] 28.7 µM | [16] 1.86 µM
not listed: [17] | [18] | [19] | [20]
inactive: all other assays above

CCCCCC(=O)O
not listed: [2] | [15] | [16] | [19] | [20]
inactive: all other assays above

CCCc1cc(=O)[nH]c(=S)[nH]1
active: [10] 0.666 µM
not listed: [11] | [16] | [17] | [18] | [19] | [20]
inactive: all other assays above

Cc1c(C(=O)O)c(O)cc2c1C(=O)c1c(O)c([C@@H]3O[C@H](CO)[C@@H](O)[C@H](O)[C@H]3O)c(O)c(O)c1C2=O
not listed: [12] | [16] | [17] | [20]
inactive: all other assays above

Cc1ccccc1Cl
not listed: [11] | [15] | [17] | [18] | [19] | [20]
inactive: all other assays above

CN1CCN(Cc2cc(-c3ccc4[nH]c(=O)oc4c3)co2)[C@@H](c2ccc(F)cc2)C1
active: [17] 8.72 µM | [4] 61.4 µM | [5] 45.4 µM | [6] 12.1 µM | [8] 26.7 µM | [14] 23.4 µM | [15] 42.4 µM
not listed: [2] | [18] | [19] | [20]
inactive: all other assays above

FC(F)(F)C(F)(F)C(F)(F)C(F)(F)C(F)(F)C(F)(F)CCI
not listed: [15] | [17] | [20]
inactive: all other assays above

CCCCc1ccc2c(n1)[C@@H](c1ccc(OC)cc1C[C@H](C)C(=O)O)[C@H](C(=O)O)[C@H]2c1ccc2c(c1)OCO2
not listed: [12] | [15] | [17] | [18] | [19] | [20]
inactive: all other assays above

CCCCN(CCCC)CCCC
not listed: [2] | [15] | [18] | [19] | [20]
inactive: all other assays above

COc1ccc(S(=O)(=O)N2C(=O)[C@@](c3ccccc3OC)(N3C[C@H](O)C[C@H]3C(=O)N(C)C)c3cc(Cl)ccc32)c(OC)c1
active: [5] 38 µM | [6] 49.7 µM | [8] 20 µM | [9] 28.8 µM | [14] 28.7 µM | [16] 0.038 µM
not listed: [11] | [17] | [19] | [20]
inactive: all other assays above

O=c1[nH]cc(F)c(=O)[nH]1
active: [6] 11.5 µM | [14] 7.81 µM
not listed: [15] | [16] | [17] | [18] | [19] | [20]
inactive: all other assays above

Cc1ccc(C)c(C)c1
not listed: [2] | [15] | [19]
inactive: all other assays above

CC(C)(C)c1cc(O)c(C(C)(C)C)cc1O
active: [1] 162 µM | [3] 114 µM | [4] 30.5 µM | [5] 33 µM | [7] 7.03 µM | [9] 9.79 µM | [10] 6.65 µM | [14] 8.74 µM | [15] 38.7 µM | [16] 2.99 µM
inactive: [17] | [6] | [8] | [11] | [12] | [13] | [20] | [19] | [18]

NCCO
not listed: [11] | [12] | [15] | [16] | [17]
inactive: all other assays above

CC=Cc1ccc(O)c(OC)c1
active: [4] 16.2 µM | [15] 61.5 µM
not listed: [12] | [17] | [19]
inactive: all other assays above

NS(=O)(=O)c1cc2c(cc1Cl)NCNS2(=O)=O
not listed: [11] | [12] | [17] | [18] | [19] | [20]
inactive: all other assays above
